Experimental data from PubChem BioAssay.
Activity calls are given as the source filed them.

Tests used:
[1] = small molecules captured by biotinylated probe aFSTL3 – biochemical, small-molecule microarray, fluorescence 635/667, stem cell growth factor project, primary screen (AID 1064); details: higher = more signal;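 also: measures binding of the biotinylated anti-FSTL3 antibody to printed compounds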
[2] = binders from COS7 lysate, DM2A8 probe, primary screen, torsin A project, cell lysate, small-molecule microarray, fluorescence 635/667 (AID 1065); details: higher = more signal, COS7 lysate expressing mutant human TOR1A
[3] = small molecules captured by biotinylated probe aFGF2 – biochemical, small-molecule microarray, fluorescence 635/667, stem cell growth factor project, primary screen (AID 1067); details: higher = more signal;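 also: measures binding of biotinylated aFGF2 protein to printed compounds on slides; z-score merges feature fluorescence and signal-to-noise across triplicate slides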
[4] = small molecules captured by biotinylated probe aFGF10 – biochemical, small-molecule microarray, fluorescence 635/667, stem cell growth factor project, primary screen (AID 1071); details: higher = more signal;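 also: score merges 667 nm spot intensity and signal to noise from triplicate slides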
[5] = molecular target: Neurogenic locus notch homolog protein 2 (Homo sapiens) (UniProt Q04721); assay: small molecules binding Notch2 protein – biochemical, small-molecule microarray, 635 nm fluorescence, stem cell growth factors, primary screen (AID 1073); details: higher = more signal
[6] = molecular target: Pro-neuregulin-1, membrane-bound isoform (Homo sapiens) (UniProt Q02297); assay: small molecules binding neuregulin-1 protein – biochemical, small-molecule microarray, fluorescence 635/667, psychiatric disease protein project, primary screen (AID 1075); details: NRG1 binding, 635 nm fluorescence, higher = more signal;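 also: score combines 667 nm spot fluorescence with signal to noise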
[7] = tested on: Neuregulin-1 EGF-like domain; assay: small molecules binding NRG1 EGF domain – biochemical, small-molecule microarray, 635 nm fluorescence, primary screen (AID 1081); details: higher = more signal;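 also: binding of the protein to compounds printed on small-molecule microarray slides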
[8] = FRG1 expression reporter modulators in myotubes – cell-based, C2C12 myotubes, firefly/Renilla luciferase, luminescence, FRG1 inhibition for FSHD, primary screen (AID 1084); details: FRG1 promoter luciferase, higher = more signal, called active from +8 up or from −8 down
[9] = small molecules captured by biotinylated probe aFST – biochemical, small-molecule microarray, fluorescence 635/667, stem cell growth factor project, primary screen (AID 1086); details: higher = more signal;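 also: score merges 667 nm fluorescence with signal-to-noise of each printed compound spot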
[10] = binders of probe aHhip on microarray, primary screen, stem cell growth factor project, biochemical, small-molecule microarray, fluorescence 635/667 (AID 1087); details: higher = more signal;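 also: score merges spot fluorescence at 667nm with spot signal to noise ratio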

Chain of Neurogenic locus notch homolog protein 2 (Homo sapiens) (Q04721 whole entry, looked up, canonical isoform): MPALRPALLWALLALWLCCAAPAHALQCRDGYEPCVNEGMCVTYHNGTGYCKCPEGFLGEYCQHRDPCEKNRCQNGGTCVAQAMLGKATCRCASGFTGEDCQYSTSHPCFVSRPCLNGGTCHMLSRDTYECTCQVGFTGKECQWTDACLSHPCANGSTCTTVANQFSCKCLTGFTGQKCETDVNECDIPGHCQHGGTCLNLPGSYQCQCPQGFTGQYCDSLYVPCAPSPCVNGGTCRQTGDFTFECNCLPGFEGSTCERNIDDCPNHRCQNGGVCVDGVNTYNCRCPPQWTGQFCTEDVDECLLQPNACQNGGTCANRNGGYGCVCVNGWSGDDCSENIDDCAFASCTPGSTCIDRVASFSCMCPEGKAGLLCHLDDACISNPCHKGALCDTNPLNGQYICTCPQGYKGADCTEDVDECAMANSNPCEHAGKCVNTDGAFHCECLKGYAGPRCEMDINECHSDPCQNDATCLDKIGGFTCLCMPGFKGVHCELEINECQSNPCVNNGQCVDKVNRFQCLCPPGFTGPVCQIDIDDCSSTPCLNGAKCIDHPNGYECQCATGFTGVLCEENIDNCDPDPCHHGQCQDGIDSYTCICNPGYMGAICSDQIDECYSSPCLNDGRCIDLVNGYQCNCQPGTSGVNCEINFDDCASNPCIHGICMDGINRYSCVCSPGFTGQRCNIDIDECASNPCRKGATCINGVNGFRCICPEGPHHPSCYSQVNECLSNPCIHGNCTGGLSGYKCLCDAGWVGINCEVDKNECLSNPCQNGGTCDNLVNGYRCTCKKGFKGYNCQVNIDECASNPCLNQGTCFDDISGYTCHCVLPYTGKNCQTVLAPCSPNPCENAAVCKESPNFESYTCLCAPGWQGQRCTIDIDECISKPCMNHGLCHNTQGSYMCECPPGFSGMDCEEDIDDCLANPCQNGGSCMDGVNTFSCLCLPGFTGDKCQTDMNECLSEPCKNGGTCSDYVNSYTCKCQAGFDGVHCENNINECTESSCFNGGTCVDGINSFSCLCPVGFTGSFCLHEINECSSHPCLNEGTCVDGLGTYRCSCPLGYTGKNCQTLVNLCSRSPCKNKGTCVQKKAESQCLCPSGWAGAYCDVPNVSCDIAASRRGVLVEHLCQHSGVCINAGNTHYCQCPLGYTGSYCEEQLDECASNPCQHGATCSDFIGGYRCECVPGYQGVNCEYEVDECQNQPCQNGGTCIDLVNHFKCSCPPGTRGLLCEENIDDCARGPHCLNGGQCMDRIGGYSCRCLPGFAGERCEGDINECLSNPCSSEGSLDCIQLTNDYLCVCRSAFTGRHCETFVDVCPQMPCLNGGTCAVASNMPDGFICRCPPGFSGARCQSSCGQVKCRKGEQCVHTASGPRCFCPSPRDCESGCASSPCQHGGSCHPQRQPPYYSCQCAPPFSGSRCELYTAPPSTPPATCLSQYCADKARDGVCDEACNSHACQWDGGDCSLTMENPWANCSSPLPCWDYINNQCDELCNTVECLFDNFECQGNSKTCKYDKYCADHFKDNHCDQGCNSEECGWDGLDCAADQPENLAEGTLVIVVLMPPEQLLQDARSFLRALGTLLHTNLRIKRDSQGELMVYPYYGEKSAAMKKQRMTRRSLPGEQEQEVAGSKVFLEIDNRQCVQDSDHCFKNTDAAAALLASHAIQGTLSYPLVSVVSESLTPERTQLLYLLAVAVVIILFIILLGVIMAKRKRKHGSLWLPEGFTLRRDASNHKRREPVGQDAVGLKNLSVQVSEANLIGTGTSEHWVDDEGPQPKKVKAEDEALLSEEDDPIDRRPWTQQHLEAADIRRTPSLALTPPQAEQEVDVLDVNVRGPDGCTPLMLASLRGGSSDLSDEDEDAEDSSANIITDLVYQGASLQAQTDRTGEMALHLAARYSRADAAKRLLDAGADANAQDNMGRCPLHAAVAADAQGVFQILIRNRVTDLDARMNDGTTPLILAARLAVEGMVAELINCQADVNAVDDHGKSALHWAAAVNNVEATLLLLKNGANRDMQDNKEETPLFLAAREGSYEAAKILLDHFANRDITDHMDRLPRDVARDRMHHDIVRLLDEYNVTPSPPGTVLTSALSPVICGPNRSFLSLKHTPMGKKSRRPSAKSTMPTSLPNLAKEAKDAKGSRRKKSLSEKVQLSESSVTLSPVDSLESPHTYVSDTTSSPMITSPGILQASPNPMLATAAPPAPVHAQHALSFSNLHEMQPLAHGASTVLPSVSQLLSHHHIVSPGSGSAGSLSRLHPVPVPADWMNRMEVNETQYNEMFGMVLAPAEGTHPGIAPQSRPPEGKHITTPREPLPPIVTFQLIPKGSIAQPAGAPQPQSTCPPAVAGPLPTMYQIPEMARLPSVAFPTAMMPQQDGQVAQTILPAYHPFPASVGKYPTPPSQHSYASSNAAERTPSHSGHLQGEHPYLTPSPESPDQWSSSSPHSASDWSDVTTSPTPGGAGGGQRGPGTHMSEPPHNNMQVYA
Chain of Pro-neuregulin-1, membrane-bound isoform (Homo sapiens) (Q02297 whole entry, looked up, the tested form may be a part, canonical isoform): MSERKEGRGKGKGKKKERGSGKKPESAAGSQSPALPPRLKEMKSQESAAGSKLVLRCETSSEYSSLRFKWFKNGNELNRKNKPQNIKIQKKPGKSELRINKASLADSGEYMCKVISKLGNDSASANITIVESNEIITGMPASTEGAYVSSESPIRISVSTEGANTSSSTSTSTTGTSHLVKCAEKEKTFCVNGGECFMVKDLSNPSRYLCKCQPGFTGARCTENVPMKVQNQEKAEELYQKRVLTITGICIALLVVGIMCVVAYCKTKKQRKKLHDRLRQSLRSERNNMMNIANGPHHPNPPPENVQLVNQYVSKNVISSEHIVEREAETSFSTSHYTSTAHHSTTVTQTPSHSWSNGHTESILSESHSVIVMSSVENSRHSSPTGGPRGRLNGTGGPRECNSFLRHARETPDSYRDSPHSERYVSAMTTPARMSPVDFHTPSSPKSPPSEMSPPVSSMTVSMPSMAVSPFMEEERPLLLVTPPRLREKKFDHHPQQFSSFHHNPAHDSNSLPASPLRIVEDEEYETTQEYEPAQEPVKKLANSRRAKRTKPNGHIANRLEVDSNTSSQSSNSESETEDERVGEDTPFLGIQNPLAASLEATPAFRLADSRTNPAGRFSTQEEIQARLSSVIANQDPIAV

| Structure (SMILES) | composite z-score [1] | composite z-score [2] | composite z-score [3] | composite z-score [4] | composite z-score [5] | composite z-score [6] | composite z-score [7] | z-score [8] | composite z-score [9] | composite z-score [10] |
| --- | --- | --- | --- | --- | --- | --- | --- | --- | --- | --- |
| CN1C(=O)C2C(C1=O)C1C=C(c3ccc(CO)cc3)C2C(c2cccs2)N1Cc1cccc(OC(F)(F)F)c1 (stereo not given) | -0.16 | 0.669 | -0.109 | 0.432 | 1.25 | 1.87 | 1.35 | 0.785 (inactive) | 0.875 | 0.0505 |
| CC(C)OC(=O)CC(=O)CC(O)c1cccc(C#N)c1 (stereo not given) | 0.424 | 0.995 | -0.0103 | 0.535 | 1.43 | 0.311 | 0.936 | -0.326 (inactive) | 0.494 | -0.452 |
| CC(=O)NCCCC[C@@H]1NC(=O)[C@@H]2C[C@H](C(=O)O)[C@H](c3ccc(O)cc3)N2C1=O | 0.736 | -1.54 | -0.174 | -1.07 | -1.09 | 0.78 | 1.42 | 0.785 (inactive) | -0.765 | -0.372 |
| C[C@]1(C(=O)NC2CC2)c2ccccc2C(=O)N(Cc2ccc(OC(F)(F)F)cc2)[C@H]1c1ccc(CO)cc1 | 0.652 | 0.179 | -0.0642 | -0.366 | -1.02 | -0.47 | 0.745 | -1.68 (inactive) | 0.0221 | -0.111 |
| CC(C)(C)OC(=O)CC[C@]1(C(=O)NCCN2CCOCC2)N=C(c2ccc(OCCCO)cc2)O[C@H]1c1ccccc1 | 0.445 | -1.1 | -0.0939 | -0.109 | -0.313 | 1.66 | 1.09 | 0.273 (inactive) | 0.285 | -0.0618 |
| CN1C(=O)C2C=CC(C(O)c3c(F)cccc3Cl)N(Nc3ccccc3)C2C1=O (stereo not given) | -0.196 | -0.198 | 0.171 | 0.334 | 1.55 | 1.84 | 1.1 | 0.433 (inactive) | 0.878 | -0.0346 |
| COCCCNC(=O)[C@@H]1c2ccccc2C(=O)N(Cc2ccccc2C(F)(F)F)[C@H]1c1ccc(CO)cc1 | 0.6 | 0.054 | -0.0284 | -0.445 | -0.356 | 0.068 | 1.16 | 0.421 (inactive) | 0.0584 | -0.0726 |
| COCCOC(=O)N1C(=O)[C@@]2(c3cc(C#CC4=CCCCC4)ccc31)[C@H](c1ccc(O)cc1)N1[C@H](c3ccccc3)[C@H](c3ccccc3)OC(=O)[C@H]1[C@@H]2C(=O)Nc1nc2ccccc2s1 | -0.177 | 0.441 | 0.0323 | 0.969 | 1.24 | 0.896 | 1.23 | 1.53 (inactive) | 1.06 | 0.0972 |
| COCC(=C=CC[C@H](O)c1ccc(OCCO)cc1)C[C@H](O)COCc1ccccc1 | -0.41 | 0.0477 | -0.0762 | 0.477 | 0.189 | 0.586 | 1.03 | 0.723 (inactive) | 0.163 | 0.0505 |
| CCCCN1CC=CC23O[C@@H]4C=CCOC(=O)[C@@H]4[C@H]2C(=O)N(CCCO)[C@@H]3C1=O (stereo not given in full) | 0.594 | -0.0489 | -0.137 | -0.423 | -1.51 | 1.03 | 1.54 | 0.0518 (inactive) | -0.488 | -0.134 |
| CC(C)(C)OC(=O)CC[C@@]1(C(=O)O)N=C(c2ccc(OCCCO)cc2)O[C@@H]1c1ccccc1CN=[N+]=[N-] | 0.761 | 0.348 | 0.0732 | 0.246 | 0.717 | 1.03 | 1.19 | 5.39 (inactive) | 0.971 | 0.259 |
| [N-]=[N+]=NCc1ccccc1C[C@@]1(C(N)=O)N=C(c2ccc(OCCCO)cc2)O[C@@H]1c1ccccc1CN=[N+]=[N-] | 0.517 | -0.186 | -0.0469 | 0.972 | 1.53 | 1.01 | 1.19 | 1.56 (inactive) | 0.544 | -0.0645 |
| COC(=O)[C@@]1(Cc2ccccc2)[C@H]2c3cc(C(=O)N4CCCC4)n(C[C@H](O)CO)c3C[C@H]2CN1C(=O)c1ccccc1 | 0.52 | -0.0861 | -0.16 | 0.0518 | 1.58 | 1.99 | 1.3 | 0.593 (inactive) | 0.348 | 0.0053 |
| COC(=O)[C@@]1(Cc2ccc(F)cc2)[C@H]2c3cc(C(=O)N4CCCC4)n(CCF)c3C[C@H]2CN1C(=O)c1ccccc1 | 0.999 | 1.52 | 0.856 | 1.1 | 1.55 | 1.65 | 1.29 | -0.533 (inactive) | 2.81 | 2.09 |
| COC(=O)C[C@H]1O[C@]2(C(=O)N(C)c3ccccc32)[C@@H](C)[C@@H]1[Si](C)(C)c1ccc(C)cc1 | -0.361 | 0.285 | 0.033 | 0.453 | 0.778 | 0.274 | 0.815 | -2.37 (inactive) | 0.512 | 0.28 |
| O=C1O[C@@H](c2ccccc2)[C@@H](c2ccccc2)N2[C@@H](c3ccccc3OCCO)[C@]3(C(=O)Nc4ccc(C#CCCO)cc43)[C@@H](C(=O)Nc3nc4ccccc4s3)[C@H]12 | -0.0348 | 0.74 | -0.0165 | 1.07 | 1.36 | 1.5 | 1.3 | -2.4 (inactive) | 0.73 | 0.28 |
| C#CCNC(=O)[C@H](Cc1ccccc1)NC(=O)[C@@H](N=[N+]=[N-])C(C)C | -0.57 | -0.003 | -0.0894 | 0.334 | 1.04 | 0.452 | 1.08 | 0.171 (inactive) | 0.16 | -0.409 |
| COc1ccc([Si](C)(C)[C@H]2[C@H](CCn3cc([C@H](O)c4ccccc4)nn3)O[C@@]3(C(=O)N(Cc4ccc(N5CCOC5=O)cc4)c4ccccc43)[C@@H]2C)cc1 | 0.365 | -0.437 | -0.204 | -0.111 | -1.11 | 0.276 | -0.426 | -1.58 (inactive) | -0.757 | -0.236 |
| C[C@H]1C2=C3C(CC[C@H]4C(OCc5ccc(F)cc5C(F)(F)F)OC[C@](C)([C@@H]34)N(C(=O)OC(C)(C)C)C2)C(CO)C1CO (stereo not given in full) | 0.0721 | -0.249 | 0.0506 | -0.0807 | 1.57 | 1.76 | 0.572 | 0.133 (inactive) | 1.72 | 0.2 |
| C=CC[C@@]1(C(=O)N2CCCCC2)N=C(c2ccc(OCCCO)cc2)O[C@@H]1c1ccccc1 | 1 | 0.651 | 0.0336 | 0.307 | 0.201 | 1.56 | 1.19 | -1.21 (inactive) | 0.688 | 0.595 |
| O=C(N1CCCCC1)[C@@]1(Cc2ccccc2)COC(c2ccc(OCCCO)cc2)=N1 | 0.771 | 0.81 | 0.0661 | 1.1 | 1.33 | 1.91 | 1.25 | -2.97 (inactive) | 0.53 | 0.347 |
| C=CCC(OC(C)=O)[C@@H]1[C@@H](N(Cc2ccc(-c3ccccc3)cc2)C(=O)c2cccc3ccccc23)c2cc(OCCCO)ccc2N1C(=O)Cc1ccc2ccccc2c1 (stereo not given in full) | -0.144 | 0.407 | -0.0445 | 0.237 | -0.101 | -0.278 | -0.621 | -0.873 (inactive) | -0.0377 | 0.154 |
| O=C(CS)NCCCCCCNC(=O)[C@H]1C[C@H]2C(=O)N[C@@H](Cc3ccccc3)C(=O)N2[C@H]1c1cccc(OCCO)c1 | -0.165 | 0.605 | 0.0465 | 1.16 | 1.56 | 1.36 | 1.41 | 0.328 (inactive) | 0.928 | -0.145 |
| [N-]=[N+]=NCc1ccccc1[C@H]1OC(c2ccc(OCCCO)cc2)=N[C@@]1(CCS(=O)(=O)c1ccccc1)C(N)=O | 0.573 | 1.33 | 0.145 | 0.763 | 1.65 | 2.03 | 1.36 | 4.66 (inactive) | 0.805 | -0.0645 |
| Cc1ccc(S[C@]2(C(=O)NC(C)C)CC(=O)N(Cc3ccccc3C(F)(F)F)[C@@H]2c2ccc(CO)cc2I)cc1 | 1.01 | -0.685 | -0.0924 | -0.545 | -1.67 | 1.91 | 1.17 | -0.62 (inactive) | -0.415 | -0.274 |
| CCOC(=O)C1=C[C@@H](c2ccccc2)N(S(=O)(=O)c2ccc(C)cc2)[C@H]1c1cccc(Cl)c1 | 0.266 | 1.81 | 0.085 | 0.885 | 1.58 | 1.34 | 0.991 | -2.98 (inactive) | 1.02 | -0.0919 |
| CO[C@H]1O[C@H](CO)[C@@H](OC(=O)Nc2ccc(C(F)(F)F)cc2)[C@H](OC(=O)Nc2ccc3c(c2)OCO3)[C@H]1OC(=O)Nc1ccc2c(c1)OCO2 | 0.303 | 1.15 | 0.0557 | 0.794 | 1.41 | 1.6 | 1.3 | 6.45 (inactive) | 0.557 | 0.176 |
| O=C1O[C@@H](c2ccccc2)[C@@H](c2ccccc2)N2[C@@H](c3ccc(O)cc3)[C@]3(C(=O)Nc4ccccc43)[C@@H](C(=O)Nc3nc4ccccc4s3)[C@H]12 | 0.0072 | 0.155 | -0.0206 | 0.43 | -0.434 | 1.28 | 1.15 | -2.37 (inactive) | 0.642 | 0.0373 |
